Bioassay records from PubChem.
Compounds with a hit are over-represented: about 8.8% of the library has one in this group of screens.
HT1080 IDH1KD tx: HT-1080 IDH1 knockdown cell toxicity (counter line); HT-1080 IDH1 knockdown viability, ATP luminescence, 48 h; Potency, µM (series often up to 46.1 µM), for inactives: top-dose activity, negative = toxicity, actives largely listed as cytotoxic; 360,000 tested, 2% active; AID 686971;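 further: potency means the concentration at half of the fitted maximal effect; 0% = DMSO wells and -100% = cell-free medium wells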
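HT-1080-IDH1KD cells (IDH1 knocked down), 750/well in RPMI with 5% FBS, treated with compound 48 h at 37 degrees C. Viability by CellTiter-Glo luminescence, normalised to DMSO and no-cell wells; concentration-response curves classed.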
IL1B secr inh: blocks inflammasome-driven IL-1 beta release; THP-1 LPS/ATP IL-1B secretion, AlphaLISA, 16 h; hits give low values; 360,000 tested, 4.7% active; activity change, % at 57.5 µM; in the data active means activity change below about -50%; inconclusive means mostly about -30% to -49%
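Secreted IL-1B measured by AlphaLISA bead assay after 16 h compound exposure of THP-1 cells; compounds (final up to 57.5 uM) added 1 h before LPS (250 ng/mL) and ATP (1.25 mM) stimulation; lower signal means less secretion.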
HT1080NT lethal: kills 2HG-producing HT-1080-NT fibrosarcoma cells; HT-1080-NT fibrosarcoma viability, CellTiter-Glo ATP luminescence, 48 h; Potency, µM (titrated, usually from 46.1 µM), for the others: top-dose activity, negative = less viability, usual class: cytotoxic; 360,000 tested, 1.6% active; AID 686970;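 further: NT is the 2HG producing partner of a matched IDH1 knockdown line; potency means the concentration at half of the fitted maximal effect; 0% = DMSO-treated cells and -100% = media-only wells without cells; nearly all actives have a fitted effect of over 55% in size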
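HT-1080-NT; 750 cells/well; 5% FBS RPMI; 48 h compound, 37 degrees C; CellTiter-Glo luminescence; curve fitting and curve-class assignment.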
KB-3-1 cytotox: KB-3-1 parental cell cytotoxicity | KB-3-1 viability, CellTiter-Glo ATP luminescence, 72 h | Potency, µM (series often up to 46.1 µM), hits mostly cytotoxic | 400,000 tested, 1.4% active | AID 1347075; further: potency means the concentration at half of the fitted maximal effect; nearly all actives have a fitted effect of over 60% in size
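Parental KB-3-1 viability, qHTS format: 72 h compound exposure, 37 °C; CellTiter-Glo; media-only wells and DMSO plates as controls; concentration-effect fits on corrected data.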
KB-V1 MDR tox: kills drug-selected multidrug resistant KB-V1 cells; Potency, µM (highest dose often 46.1 µM), most hits filed as cytotoxic; KB-V1 MDR cells viability, CellTiter-Glo, 72 h; 400,000 tested, 3.4% active; further: potency means the concentration at half of the fitted maximal effect; nearly all actives have a fitted effect of over 60% in size
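Cells of the MDR subline KB-V1 are plated, dosed with compound at multiple concentrations, and incubated 72 h at 37 degrees C; CellTiter-Glo is then added and luminescence read after 10 min.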
* = called active by the depositor; i = inactive; ? = inconclusive; · = not tested or not shown. Unless noted, the call rests on the fitted dose curve; in most records, active means well fitted curve in the direction sought with a large enough effect; inconclusive means small, poorly fitted or top-dose-only effect, or another doubt; inactive means no such curve, though single readings can be large; an effect the other way counts as inactive or inconclusive. Unless noted, on the % scale 0 is the no-effect control and ±100 the full control effect.

SMILES	HT1080 IDH1KD tx	IL1B secr inh	HT1080NT lethal	KB-3-1 cytotox	KB-V1 MDR tox
CCn1cc(CCCC(=O)NCc2ccc(OC)cc2)c2ccccc21	-1.0%	-11.0	0.0%	i	i
O=C(Oc1ccc2ccccc2c1)c1ccco1	-5.2%	18.2	-1.8%	i	?
COc1cc(-c2nnc(-c3ccccc3)o2)cc(OC)c1OC	19.7%	?	9.7%	i	9.2µM*
COc1ccc(NC(=O)N2CCN(c3cccc(C(F)(F)F)c3)CC2)cc1OC	-3.8%	0.0	-1.1%	i	13µM*
O=c1c(C(c2ccc(Br)cc2)c2c(O)nc3n(c2=O)CCS3)c(O)nc2n1CCS2	4.5%	-68.6*	2.7%	i	i
CN(c1cccc(NC(=O)c2ccc(C(C)(C)C)cc2)c1)S(C)(=O)=O	?	?	23.1µM*	?	?
CC1CCCN(c2sc(S(C)(=O)=O)nc2S(=O)(=O)c2ccc(Cl)cc2)C1 (configuration not stated)	-7.5%	-70.7*	-2.2%	i	?
Oc1c(Br)cc(Br)cc1/C=N/c1nc2c(s1)CCCC2	?	28.0	?	?	i
O=C(N/N=C/c1ccc(Cl)cc1)c1sccc1OCc1ccc(F)cc1	1.3µM*	77.6	2.59µM*	1.46µM*	1.3µM*
Cc1cccc(N2CCN(C(=O)Cn3ncc4c3-c3cc(C)ccc3OC4)CC2C)c1 (configuration not stated)	·	·	·	i	i
O=C(NCc1ccc(F)c(F)c1)c1ccc(-c2ccc(F)c(F)c2)c2ccoc12	-11.8%	?	-24.2%	i	i
COc1cc(/C=C2/SC(=O)NC2=O)ccc1OCc1ccccc1	?	101.8	23.1µM*	i	i
CSc1ncccc1C(=O)Nc1ccccc1N1CCOCC1	-5.0%	26.3	6.1%	i	20.6µM*
CCN(CC)CCOC(=O)c1c(C)oc2ccc(OC)cc12	?	-85.6*	-18.1%	i	i
COc1ccc(S(=O)(=O)N2CCOC23CCN(S(=O)(=O)c2cc(C)ccc2OC)CC3)cc1	-3.0%	9.6	-0.8%	i	i
CS(=O)(=O)NCC(c1ccco1)N1CCN(c2ccc(F)cc2)CC1 (configuration not stated)	3.1%	5.2	7.5%	i	i
N=c1n(Cc2ccc(Cl)cc2)c2ccccc2n1CC(O)COc1ccccc1 (configuration not stated)	14.6µM*	-97.5*	20.6µM*	?	?
S=C(Nc1ccc2nsnc2c1)N1CCCCC1	?	-64.3*	?	i	?
C[C@@H]1CN([C@@H](C)CO)C(=O)c2cc(/C=C/c3ccccc3)cnc2O[C@@H]1CN(C)S(=O)(=O)c1ccc(F)cc1	6.6%	-10.8	14.0%	i	i
Cc1nn(C)c2c1c(C(F)(F)F)cc(=O)n2C(C)C(=O)NCCc1ccc(Cl)cc1 (configuration not stated)	·	·	·	i	i
CC1(C)Cc2c(sc3nc(-c4ccccc4)n(N)c(=O)c23)CO1	-18.0%	-75.7*	-14.3%	i	i
COC(=O)c1cc(OC)c(OC)cc1NC(=O)c1ccc(C)cc1	11.6%	-16.4	3.9%	i	3.26µM*
COc1ccc(Cc2nnc(NC(=O)c3cccc([N+](=O)[O-])c3C)s2)cc1	-8.4%	17.2	-0.3%	i	20.6µM*
COc1cc(C(CCN2CCCC2)c2c(OC)cc(OC)c3ccc(=O)oc23)cc(OC)c1OC (configuration not stated)	-3.4%	-1.8	-8.8%	i	i
O=C(Nc1cccnc1)c1ccc(Oc2ccccc2)cc1	25.9µM*	-15.0	?	i	i
SMILES	HT1080 IDH1KD tx	IL1B secr inh	HT1080NT lethal	KB-3-1 cytotox	KB-V1 MDR tox
CC(=O)Nc1cccc(-c2ccnc3c2CC(C)(C(=O)NCc2ccc(F)c(F)c2)O3)c1 (configuration not stated)	?	81.6	?	14.6µM*	?
CC(=O)NC12CC3CC(C1)CC(C(=O)Nc1cccc(S(=O)(=O)N4CCCCCC4)c1)(C3)C2	7.8%	-13.4	3.8%	i	14.6µM*
O=C(COC(=O)c1ccc(F)cc1)NC1CC1	10.6%	0.9	7.4%	i	?
CCOc1ccc(NC(=O)CC2C(=O)N(c3ccc(C)cc3)C(=O)N2CCC2=CCCCC2)cc1 (configuration not stated)	·	·	·	i	i
COc1ccc(C(=O)N(NC(=O)Oc2ccccc2)C(C)(C)C)cc1	10.3%	2.1	2.7%	i	i
CC1(C)CC(=O)c2cc(C(=O)O)c(=O)n(-c3ccccc3)c2C1	1.5%	25.5	8.0%	i	i
O=c1[nH]c(C2CCN(S(=O)(=O)c3ccccc3C(F)(F)F)CC2)nc2c1nnn2Cc1cccc(F)c1	16.4µM*	?	?	i	i
Cc1cc(/C=C/c2c(C)cnc3ccccc23)ccc1N(C)C	·	·	·	?	16.4µM*
FC(F)(F)c1cnc(NNC(=S)Nc2ccc(Cl)cc2)c(Cl)c1	?	-98.5*	?	?	i
COc1cc(Cl)c(CN2CCC(CO)(CCOc3ccccc3)CC2)cc1OC	-8.3%	?	-6.3%	i	i
CSC1=C(C#N)C(c2ccc(Cl)cc2)C2=C(CC(C)(C)CC2=O)N1 (configuration not stated)	8.2µM*	-3.4	-29.2%	?	20.6µM*
COc1ccc(Cl)cc1NC(=O)C(C)N(C)Cc1ccc(C(F)(F)F)cc1 (configuration not stated)	?	25.6	-15.2%	?	?
CCOC(=O)[C@]12CCCC=C1N(Cc1cccc3ccccc13)C(=O)[C@H](CC(=O)NCCCCc1ccccc1)C2	-12.4%	-0.6	-24.8%	i	?
Cc1cc(OCC(=O)Nc2ccc(CN3CCOCC3)cc2)c2c(C)c(C)c(=O)oc2c1	0.0%	-27.2	-5.0%	i	i
COCCn1c(SCC(=O)Nc2cccnc2Cl)nc2cc(Cl)ccc2c1=O	-2.1%	-11.2	-5.5%	i	?
CN(C)c1cccc(-c2nnc(SCCCC#N)o2)c1	3.3%	-19.0	12.3%	i	20.6µM*
Cc1nc(N)ncc1-c1ccc2c(c1)OCO2	1.8%	-1.7	4.8%	?	11.6µM*
CCCC(=O)Nc1nnc(S(=O)(=O)N(CC)c2ccc(OC)cc2)s1	-22.1%	-0.9	-16.1%	i	i
COC(=O)c1ccc(Cn2cc(/C=C\[N+](=O)[O-])c3ccccc32)o1	?	-102.4*	?	?	i
Cc1c(Br)c([N+](=O)[O-])nn1CC(=O)Nc1ccc(C(C)C)cc1	23.1µM*	6.6	-28.2%	i	?
CS(=O)(=O)c1ccc(C(=O)OCC(=O)N2CCc3ccccc32)cc1[N+](=O)[O-]	·	·	·	?	i
CCn1c(=O)c([N+](=O)[O-])c(N2CCN(Cc3ccc4c(c3)OCO4)CC2)c2ccccc21	-21.5%	-65.6*	-24.9%	?	?
O=C(Nc1cccnc1)c1ccccc1Oc1ccccc1	-1.9%	0.7	2.7%	i	i
COc1cc(C(=O)N2CCN(c3cccc(C(F)(F)F)c3)CC2)ccc1OCC(=O)N1CCOCC1	-9.4%	-10.3	-1.6%	i	18.4µM*
COc1ccc(CCC(=O)Nc2ccc(C)c([N+](=O)[O-])c2)cc1	15.8%	16.0	12.2%	i	20.6µM*
COC(=O)c1ccc(Cn2cnc3nc4c(cc3c2=O)CCCC4)cc1	·	·	·	i	i
